Bioassay records from PubChem.
TTR transcr act: activators of transthyretin transcription; activation, % at 16.7 µM; SH-SY5Y TTR promoter Gaussia luciferase, luminescence; 100% = recombinant luciferase protein wells; 92,000 compounds, 1.3% hits;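 active means activation above the mean of all tested compounds plus 3 SD, cut at about 9.5% in these data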;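 further: cells exposed to compounds for one day before reading; 0% = median of all test compound wells on the plate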
TTR inh HuH7: counter-screen for TTR activators: TTR transcription inhibitors in HuH7 cells | shares compounds with TTR transcr act | HuH7 TTR promoter-Gaussia luciferase reporter, luminescence | inhibition, % at 16.7 µM | 1,100 compounds, 4% hits;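 active means average inhibition above the solvent-only control wells' mean plus 3 SD, cut at about 15% in these data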;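 further: 0% = cells with DMSO only and 100% = cells with inhibitor control FD; inhibitors lower well luminescence so higher value means more inhibition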
TTR act confirm: confirmation of human transthyretin transcription activators; shares compounds with TTR transcr act; SHSY5Y TTR promoter Gaussia luciferase, luminescence; 100% = purified Lucia enzyme wells, no cells; activation, % at 16.7 µM; 1,100 tested, under 10 active; AID 1117280;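 active means mean activation above a set limit taken from the earlier primary screen, cut at about 11% in these data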;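 further: 0% = DMSO-treated cells and 100% = recombinant Lucia luciferase without cells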
Numbers without * were called inactive. This excerpt belongs to a sample that is enriched for hits.

SMILES	TTR transcr act	others
Cc1nc2ccccc2n1Cc1n[nH]c(=S)n1-c1ccc(Cl)cc1	0.5
Cc1ccccc1C(=O)n1ccc2ccc(-c3ccc4ccn(Cc5ccc(C#N)cc5)c4c3)cc21	1.0
CCc1ccc(Nc2nc(N3CCOCC3)nc(N3CCOCC3)n2)cc1	1.1
O=C(NCc1ccccc1)c1cc2ccccc2oc1=O	-0.2
COC(=O)[C@]12C[C@H](CC(=O)NCc3cccc(C(F)(F)F)c3)C(=O)N(Cc3cccc4ccccc34)C1=C[C@H](C(C)C)O[C@@H]2C1CC1	-0.3
CCCCN1CCCOc2cc(Br)ccc2S1(=O)=O	-0.1
Cc1ccc(C)c(SCC(=O)NNC(=O)c2csc(N3CCOCC3)n2)c1	30.9*	TTR inh HuH7=-14.2;TTR act confirm=-0.6
O=C(Nc1ccc(F)cc1)OCc1cn(Cc2cccc(F)c2F)nn1	0.9
Cn1c(=O)c2c(nc(CN3CCN(C(=O)c4ccco4)CC3)n2CCCO)n(C)c1=O	2.0
Cc1ccc(Nc2cc(=O)[nH]c(=O)[nH]2)cc1Cl	9.7*	TTR inh HuH7=-2.8;TTR act confirm=-0.8
COc1ccc(/C=C/C(=O)NCc2ccc3c(c2)OCO3)cc1OC	0.5
CC(C)(C)N1NC2(CCCCC2)NC1=S	11.8*	TTR inh HuH7=-15.7;TTR act confirm=0.6
Cn1ccs/c1=N\C(=O)Nc1ccccc1	51.7*	TTR inh HuH7=-3.4;TTR act confirm=1.3
CCN1C(=O)[C@@H]2[C@H](C1=O)[C@@H]1C(=O)Nc3ccccc3C(=O)N1[C@@H]2c1ccc(OC)cc1	10.7*	TTR inh HuH7=-11.7;TTR act confirm=-0.1
COC(=O)C1=C(C)N=C2SCCC(=O)N2C1c1ccc(C(=O)OC)cc1 (stereo not given)	16.0*	TTR inh HuH7=-6.8;TTR act confirm=2.0
O=C(NCc1ccccc1)O[C@H]1CC[C@@]23CCCN2C(=O)CCC[C@H]3C1	-0.6
COc1ccc2c3c([nH]c2c1)C1=NCC[C@]12c1ccccc1N=CN2CC3	-1.3
CCOC(=O)CSc1nnc(-c2ccc(OC)cc2)n1CC	-0.9
O=C(O)C1(C(=O)O)CCC2(CCCCC2)CC1	10.0*	TTR inh HuH7=-12.9;TTR act confirm=1.3
CN1CCN(c2ccc(-c3csc(N4CCC(C(N)=O)CC4)n3)cc2)CC1	-0.3
COC(=O)[C@]12C[C@H](CC(=O)NCc3cccc4ccccc34)C(=O)N(CCC3=CCCCC3)C1=C[C@H](C1CCCC1)O[C@@H]2C	1.8
O=C(O)CCC(=O)OCCN(Cc1ccc(Oc2ccc([N+](=O)[O-])cc2)cc1)C(=O)C(Cl)Cl	-1.3
O=C(COC(=O)c1ccc(Cl)nc1)Nc1cc(S(=O)(=O)N2CCCCC2)ccc1Cl	-0.8
Cc1ccc(CN2CCCCC(NC(=O)c3c(F)cccc3F)C2=O)cc1 (stereo not given)	-1.1
Cc1nc(-c2nnc(SCC(=O)Nc3ccc(Cl)cc3)n2C)cs1	23.4*	TTR inh HuH7=-23.9;TTR act confirm=-0.4
SMILES	TTR transcr act	others
COC(=O)C[C@@H]1CC[C@@H]2[C@@H](COc3ccc(NC(C)=O)cc3C(=O)N2C)O1	0.6
COc1ccc(S(=O)(=O)N(C)C[C@@H]2Oc3c(NC(=O)Nc4ccccc4)cccc3C(=O)N([C@@H](C)CO)C[C@H]2C)cc1	-0.1
Cn1cccc1/C=N/NC(=O)Cc1ccccc1	0.8
O=C(O)c1ccc2c(c1)C(=O)N([C@H](Cc1cccc3ccccc13)C(=O)O)C2=O	-0.4
C[C@H]1[C@@H](N)CC[C@@]23CCCN2C(=O)CCC[C@@H]13	-0.1
Cc1oc(-c2ccccc2)nc1CSc1nc2c(c(=O)[nH]1)CCC2	14.0*	TTR inh HuH7=-32.0;TTR act confirm=0.3
CCC[C@H]1[C@@H](NC(=O)c2ccc(Cl)c(C(F)(F)F)c2)CC[C@@]23CCCN2C(=O)CCC[C@@H]13	2.7
COc1ccc(CNC2CCC23CCC(C)CC3)cc1OC (stereo not given)	1.9
COC(=O)[C@]12C[C@H](CC(=O)N3CCN(C(=O)C4CC4)CC3)C(=O)N(Cc3ccc(Cl)cc3Cl)C1=C[C@H](C1CCCC1)O[C@@H]2C	2.2
FC(F)(F)c1cccc(N2CCN(C(=S)Nc3nccc4ccccc34)CC2)c1	3.6
CCOC(=O)c1c(C)[nH]c(C)c1C(=O)COC(=O)c1c(OC)cccc1OC	-1.4
O=C(Nc1ccc2ccccc2c1)C1CC2CCC1C2 (stereo not given)	2.9
CCCCCCCNC(=O)C1(CC2CC(c3cccc(Br)c3)=NO2)CCN(C(=O)c2ccccc2)CC1 (stereo not given)	16.8*	TTR inh HuH7=7.6;TTR act confirm=-0.1
CC1(C)CC(=O)C2=C(C1)OC(N)=C(C#N)[C@@H]2c1ccccc1[N+](=O)[O-]	-0.2
Cc1ccc(CNC(=O)c2cccnc2)cc1	0.7
Clc1ccc2nc(CNc3nc(N4CCOCC4)nc4c3ncn4-c3ccsc3)[nH]c2c1	9.4
Cc1cc(N2CCC(C)CC2)nc2ccccc12	-1.2
O=C(CCCCCN1C(=O)[C@@H]2Cc3ccccc3CN2C1=O)Nc1cccc(F)c1	-3.1
CCCC[C@H]1C2CC(OC(=O)Nc3cccc(Br)c3)C(C2)[C@H]2CCCCN21 (stereo not given in full)	-0.1
S=c1[nH]ncn1/N=C/c1ccccc1	17.5*	TTR inh HuH7=-4.6;TTR act confirm=-0.4
Nc1[nH]c(C(=O)c2ccccc2)c(-c2ccc(Br)cc2)c1C(=O)NCCCN1CCOCC1	2.7
CN(CCNC(=O)c1c[nH]c2c1ccc1ccccc12)CCNC(=O)c1c[nH]c2c1ccc1ccccc12	0.9
CCOCC(=O)NCc1ccc2c(c1)OCO2	12.3*	TTR inh HuH7=-12.9;TTR act confirm=-0.1
COc1ccc(CCNC(=O)c2ccccc2Cl)cc1OC	-0.1
O=C(NCCc1ccccc1)C1CCN(S(=O)(=O)c2cccc3nonc23)CC1	-2.9
SMILES	TTR transcr act	others
C[C@@H]1CN([C@H](C)CO)C(=O)CCCn2nncc2CO[C@@H]1CN(C)S(=O)(=O)c1ccccc1F	0.7
COc1ccc(N2CCN(CCCNC(=O)Cn3c(=O)c4cccn4c4c(C)ccnc43)CC2)cc1	1.6
O=C(O[C@H]1CC[C@@]23CCCN2C(=O)CCC[C@H]3C1)N1CCOCC1	-0.6
CC(C)C(=O)N1CCC1(C)C(=O)NCc1cc(Cl)ccc1F (stereo not given)	-0.2
C[C@H]1C2CC(OC(=O)Nc3ccc(C#N)cc3)C(C2)[C@H]2CCCCN21 (stereo not given in full)	-0.1
COC(=O)C1CN(Cc2ccccc2)CCS(=O)(=O)N1Cc1ccccc1F (stereo not given)	-0.6
CSc1ccc(-c2csc(N3CCC(C(N)=O)CC3)n2)cc1	0.7
c1nc(NCC2CCOC2)c2cc(-c3ccc4c(c3)OCO4)ccc2n1 (stereo not given)	-1.6
COC(=O)c1ccc(NC(=O)CSc2nnc(C)n2-c2ccccc2)cc1	-0.4
COC(=O)[C@]12C[C@H](CC(=O)NCCC(C)C)C(=O)N(Cc3ccccc3)C1=C[C@H](COCc1ccccc1)O[C@@H]2C	0.1
COc1ccccc1CNC1CCC12CCC(c1ccccc1)CC2 (stereo not given)	0.3
O=C(c1ccc(COc2ccccc2Cl)o1)N1CCCC1	10.4*	TTR inh HuH7=-11.5;TTR act confirm=0.3
O=C(N1CCCC1)n1ncc(-c2ccc(-c3ccccc3)cc2)n1	-0.9
COC(=O)[C@@H]1[C@H](O[Si](C)(C)C(C)(C)C)C2OC2C[C@H]1S(=O)(=O)c1ccccc1 (stereo not given in full)	-0.8
CCCCCCN1C[C@H](n2cc(C3CC3)nn2)[C@@H](O)C[C@@H]1c1ccccc1	-1.1
NC(=O)C1CCN(c2ccnc(Cl)n2)CC1	1.5
CN(N=Nc1cccc([N+](=O)[O-])c1)c1cccc([N+](=O)[O-])c1	20.4*	TTR inh HuH7=-7.9;TTR act confirm=-0.7
COC(=O)[C@]12C[C@H](CC(=O)NCc3cccc(C(F)(F)F)c3)C(=O)N(Cc3ccco3)C1=C[C@H](C1CCCC1)O[C@@H]2C	-0.1
CC(C)c1ccc(NC(=O)COC(=O)COc2ccccc2)cc1	10.1*	TTR inh HuH7=-6.8;TTR act confirm=0.1
COc1ccc(CC(=O)NC2CCCCN(Cc3ccc(Cl)cc3)C2=O)cc1OC (stereo not given)	-0.2
COc1cc(/C=C(\C#N)C(=O)Nc2ccccn2)ccc1O	1.3
COC(=O)C(CC(=O)CNC(=O)c1ccccc1)NC(=O)c1ccccc1 (stereo not given)	1.1
O=C(Nc1ccc(C(O)(C(F)(F)F)C(F)(F)F)cc1)c1c(F)cccc1F	-2.7
